Laboratory results taken from PubChem BioAssay (EPA / NIEHS).
The source made the active and inactive calls. Rule for the calls: active = hit-call score of the fitted dose curve at least 0.9, where 1 is the maximum; inactive = score below 0.9.

Assays:
Conditions in all cases: mRNA level, 48 h; actives raise or lower the signal
Caspase-3 (Homo sapiens) = Caspase-3 (Homo sapiens) (UniProt P42574); assay: LTEA_HepaRG_CASP3: Life Technologies and Expression Analysis (LTEA) Assay for cysteine-aspartic acid protease (CASP3) using HepaRG (AID 2283477)
Outline: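 In HepaRG liver cells dosed for 48 h at up to 100 uM (eight-point, duplicate), CASP3 expression changes are scored by qRT-PCR. Activity is fitted in both directions with 0.5% DMSO as baseline.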

[1] = read-out: Cytochrome P450 (CYP24A1), CYP24A1 (gene 1591); assay: LTEA_HepaRG_CYP24A1: Life Technologies and Expression Analysis (LTEA) Assay for Cytochrome P450 (CYP24A1) using HepaRG (AID 2283478)
Outline: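 Human liver HepaRG cultures receive each chemical for 48 h across an eight-point half-log series topping at 100 uM in 0.5% DMSO. Induction or suppression of CYP24A1 mRNA is scored relative to vehicle after housekeeping-gene normalization.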

[2] = read-out: Cytochrome P450 (CYP1A2), CYP1A2 (gene 1544); assay: LTEA_HepaRG_CYP1A2: Life Technologies and Expression Analysis (LTEA) Assay for Cytochrome P450 (CYP1A2) using HepaRG (AID 2283479)
Outline: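 Assesses CYP1A2 mRNA in human HepaRG liver cells after 48 h chemical exposure at up to 100 uM. Values come from qRT-PCR with bidirectional curve fitting relative to DMSO.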

[3] = read-out: cysteine-aspartic acid protease (CASP8), CASP8 (gene 841); assay: LTEA_HepaRG_CASP8: Life Technologies and Expression Analysis (LTEA) Assay for cysteine-aspartic acid protease (CASP8) using HepaRG (AID 2283480)
Outline: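 CASP8 transcript measured by TaqMan qRT-PCR with ACTB/GAPDH/POLR2A normalization, after 48 h chemical exposure of HepaRG cells in serum-free induction medium. Eight concentrations, top 100 uM, half-log steps, 0.5% DMSO vehicle; fits in both directions versus DMSO.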

[4] = read-out: Cytochrome P450 (CYP2B6), CYP2B6 (gene 1555); assay: LTEA_HepaRG_CYP2B6: Life Technologies and Expression Analysis (LTEA) Assay for Cytochrome P450 (CYP2B6) using HepaRG (AID 2283481)
Outline: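 Using 48 h treatment of HepaRG cells in serum-free induction medium, concentrations spanned half-log steps from 100 uM in 0.5% DMSO vehicle. CYP2B6 mRNA induction or loss is scored by qRT-PCR against DMSO.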

[5] = read-out: Cytochrome P450 2C19 (Homo sapiens) (UniProt P33261); assay: LTEA_HepaRG_CYP2C19: Life Technologies and Expression Analysis (LTEA) Assay for CYP2C19 using HepaRG (AID 2283482)
Outline: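 Human HepaRG liver cells received test chemicals for 48 h (highest 100 uM, half-log dilutions in 0.5% DMSO). CYP2C19 mRNA induction or loss is read by multiplexed qRT-PCR and fitted in both directions versus vehicle.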

CYP2C8 (gene 1558) = assay: LTEA_HepaRG_CYP2C8: Life Technologies and Expression Analysis (LTEA) Assay for CYP2C8 using HepaRG (AID 2283483)
Outline: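 CYP2C8 expression measured by TaqMan qRT-PCR and normalized to three housekeeping genes. HepaRG cultures were treated for 48 h with an eight-point half-log series topping at 100 uM, vehicle 0.5% DMSO, duplicates; fitted both directions against DMSO.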

CYP2C9 (gene 1559) = assay: LTEA_HepaRG_CYP2C9: Life Technologies and Expression Analysis (LTEA) Assay for CYP2C9 using HepaRG (AID 2283484)
Outline: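 CYP2C9 transcript level, quantified by TaqMan qRT-PCR against three housekeeping genes, was fitted bidirectionally relative to 0.5% DMSO. HepaRG cultures were treated 48 h, in duplicate, at eight half-log concentrations topping at 100 uM.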

CYP2E1 (gene 1571) = assay: LTEA_HepaRG_CYP2E1: Life Technologies and Expression Analysis (LTEA) Assay for CYP2E1 using HepaRG (AID 2283485)
Outline: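 Assay uses 48 h exposure of HepaRG hepatic cells, eight concentrations to 100 uM. Expression of CYP2E1 is quantified by TaqMan qRT-PCR with ACTB, GAPDH and POLR2A normalization; curves fitted in both directions relative to vehicle.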

CYP4A11 (gene 1579) = assay: LTEA_HepaRG_CYP4A11: Life Technologies and Expression Analysis (LTEA) Assay for CYP4A11 using HepaRG (AID 2283486)
Outline: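 Readout is CYP4A11 mRNA induction or suppression (qRT-PCR, ACTB/GAPDH/POLR2A normalization) in human HepaRG cells after 48 h chemical treatment, concentrations to 100 uM in 0.5% DMSO, fitted bidirectionally against vehicle.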

[6] = read-out: Cytochrome P450 3A4 (Homo sapiens) (UniProt P08684); assay: LTEA_HepaRG_CYP3A4: Life Technologies and Expression Analysis (LTEA) Assay for CYP3A4 using HepaRG (AID 2283487)
Outline: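 CYP3A4 transcript measured by TaqMan qRT-PCR and normalized to three housekeeping genes after 48 h chemical exposure of human HepaRG cells. Top concentration 100 uM, half-log steps, 0.5% DMSO vehicle; gain or loss fitted against DMSO baseline.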

[7] = read-out: DNA damage-inducible transcript 3 (DDIT3), DDIT3 (gene 1649); assay: LTEA_HepaRG_DDIT3: Life Technologies and Expression Analysis (LTEA) Assay for DNA damage-inducible transcript 3 (DDIT3) using HepaRG (AID 2283488)
Outline: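 Eight-point concentration-response (100 uM highest, half-log dilutions) in HepaRG, 48 h, duplicate wells. Endpoint: qRT-PCR mRNA, normalized (ACTB, GAPDH, POLR2A), bidirectional fitting with DMSO as baseline.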

[8] = read-out: Pro-epidermal growth factor (Homo sapiens) (UniProt P01133); assay: LTEA_HepaRG_EGF: Life Technologies and Expression Analysis (LTEA) Assay for Epidermal growth factor (EGF) using HepaRG (AID 2283489)
Outline: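 EGF expression changes in human HepaRG cells are scored by bidirectional fitting relative to 0.5% DMSO controls. Chemicals are tested at eight half-log concentrations up to 100 uM for 48 h in serum-free induction medium.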

[9] = read-out: Early growth response protein 1 (EGR1) transcription factor, EGR1 (gene 1958); assay: LTEA_HepaRG_EGR1: Life Technologies and Expression Analysis (LTEA) Assay for Early growth response protein 1 (EGR1) transcription factor using HepaRG (AID 2283490)
Outline: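 EGR1 transcript levels quantified by qRT-PCR (Fluidigm arrays) against three housekeeping genes after 48 h chemical exposure of HepaRG cells. Eight-point half-log series topping at 100 uM, 0.5% DMSO vehicle, analyzed for gain or loss.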

[10] = read-out: Ezrin (EZR), EZR (gene 7430); assay: LTEA_HepaRG_EZR: Life Technologies and Expression Analysis (LTEA) Assay for Ezrin (EZR) using HepaRG (AID 2283491)
Outline: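 HepaRG, 48 h chemical exposure, 8-pt half-log series from 100 uM, 0.5% DMSO vehicle, duplicates. Read-out: EZR mRNA by TaqMan qRT-PCR (Fluidigm array), housekeeping-normalized; bidirectional curve fit vs DMSO baseline.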

[11] = read-out: Cytochrome P450 3A7 (Homo sapiens) (UniProt P24462); assay: LTEA_HepaRG_CYP3A7: Life Technologies and Expression Analysis (LTEA) Assay for CYP3A7 using HepaRG (AID 2283492)
Outline: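 Cells were thawed, plated, cultured 48 h, then treated for a further 48 h with chemicals (eight-point half-log series from 100 uM, 0.5% DMSO). RNA was isolated and CYP3A7 expression quantified by qRT-PCR normalised to ACTB, GAPDH and POLR2A.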

CYP3A5 (gene 1577) = assay: LTEA_HepaRG_CYP3A5: Life Technologies and Expression Analysis (LTEA) Assay for CYP3A5 using HepaRG (AID 2283493)
Outline: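 Readout was CYP3A5 mRNA by qRT-PCR. HepaRG cultures were exposed for 48 h in serum-free induction medium to chemicals at up to 100 uM, and responses were fitted in both directions relative to DMSO vehicle.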

[12] = read-out: Fatty Acid-Binding Protein 1 (FABP1), FABP1 (gene 2168); assay: LTEA_HepaRG_FABP1: Life Technologies and Expression Analysis (LTEA) Assay for Fatty Acid-Binding Protein 1 (FABP1) using HepaRG (AID 2283494)
Outline: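 FABP1 expression by TaqMan qRT-PCR, normalised to three housekeeping genes, in HepaRG cells after 48 h chemical treatment. Eight-point half-log series topping at 100 uM in 0.5% DMSO, duplicates; gain or loss fitted relative to vehicle.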

[13] = read-out: Cytochrome P450 7A1 (Homo sapiens) (UniProt P22680); assay: LTEA_HepaRG_CYP7A1: Life Technologies and Expression Analysis (LTEA) Assay for Cytochrome P450 7A1 (CYP7A1) using HepaRG (AID 2283496)
Outline: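 Using 0.5% DMSO as vehicle and baseline, chemicals were tested in duplicate over an 8-point range from 100 uM on HepaRG cells for 48 h; qRT-PCR signals were normalised to ACTB, GAPDH and POLR2A.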

[14] = read-out: Cytochrome P450 4A22 (Homo sapiens) (UniProt Q5TCH4); assay: LTEA_HepaRG_CYP4A22: Life Technologies and Expression Analysis (LTEA) Assay for Cytochrome P450 4A22 (CYP4A22) using HepaRG (AID 2283495)
Outline: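 Cryopreserved HepaRG cells, plated and cultured 48 h, then switched to serum-free induction medium and treated 48 h (duplicates, up to 100 uM, half-log steps, 0.5% DMSO). Expression change of CYP4A22 was fitted bidirectionally against vehicle.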

Measured: AC50

Sequence of Cytochrome P450 3A4 (Homo sapiens) (P08684 whole entry, looked up): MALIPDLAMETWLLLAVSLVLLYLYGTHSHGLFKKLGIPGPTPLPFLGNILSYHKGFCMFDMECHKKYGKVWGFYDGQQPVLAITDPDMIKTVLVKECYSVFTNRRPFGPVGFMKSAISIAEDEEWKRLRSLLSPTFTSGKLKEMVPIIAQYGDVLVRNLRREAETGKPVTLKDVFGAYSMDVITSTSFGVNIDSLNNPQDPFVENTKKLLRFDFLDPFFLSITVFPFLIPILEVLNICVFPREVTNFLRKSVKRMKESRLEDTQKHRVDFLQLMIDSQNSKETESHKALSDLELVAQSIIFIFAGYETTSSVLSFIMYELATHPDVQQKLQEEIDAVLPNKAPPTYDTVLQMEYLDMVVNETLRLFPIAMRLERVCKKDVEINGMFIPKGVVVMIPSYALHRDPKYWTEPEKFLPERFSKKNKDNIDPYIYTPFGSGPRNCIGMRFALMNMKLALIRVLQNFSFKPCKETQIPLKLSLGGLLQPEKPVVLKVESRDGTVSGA
Sequence of Cytochrome P450 2C19 (Homo sapiens) (P33261 whole entry, looked up): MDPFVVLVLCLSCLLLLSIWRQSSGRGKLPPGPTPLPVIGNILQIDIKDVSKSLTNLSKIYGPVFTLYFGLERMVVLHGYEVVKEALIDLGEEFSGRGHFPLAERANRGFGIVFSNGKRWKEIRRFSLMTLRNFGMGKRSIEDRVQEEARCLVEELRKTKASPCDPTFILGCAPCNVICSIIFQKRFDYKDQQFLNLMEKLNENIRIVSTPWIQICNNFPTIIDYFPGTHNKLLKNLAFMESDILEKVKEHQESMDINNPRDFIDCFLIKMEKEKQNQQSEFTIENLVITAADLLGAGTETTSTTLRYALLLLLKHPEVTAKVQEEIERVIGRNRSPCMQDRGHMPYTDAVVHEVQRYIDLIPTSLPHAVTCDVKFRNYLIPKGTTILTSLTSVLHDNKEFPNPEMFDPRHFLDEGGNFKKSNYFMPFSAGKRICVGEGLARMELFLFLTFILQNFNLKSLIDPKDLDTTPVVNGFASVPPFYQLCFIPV
Sequence of Caspase-3 (Homo sapiens) (P42574 whole entry, looked up): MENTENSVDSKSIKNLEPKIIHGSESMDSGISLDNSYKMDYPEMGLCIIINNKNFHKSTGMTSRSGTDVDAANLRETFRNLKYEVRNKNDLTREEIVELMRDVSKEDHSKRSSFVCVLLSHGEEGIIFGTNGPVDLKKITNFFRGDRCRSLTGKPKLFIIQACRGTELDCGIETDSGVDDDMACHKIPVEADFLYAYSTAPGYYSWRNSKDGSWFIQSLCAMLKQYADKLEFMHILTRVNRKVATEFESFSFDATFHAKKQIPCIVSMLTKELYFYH
Sequence of Cytochrome P450 3A7 (Homo sapiens) (P24462 whole entry, looked up): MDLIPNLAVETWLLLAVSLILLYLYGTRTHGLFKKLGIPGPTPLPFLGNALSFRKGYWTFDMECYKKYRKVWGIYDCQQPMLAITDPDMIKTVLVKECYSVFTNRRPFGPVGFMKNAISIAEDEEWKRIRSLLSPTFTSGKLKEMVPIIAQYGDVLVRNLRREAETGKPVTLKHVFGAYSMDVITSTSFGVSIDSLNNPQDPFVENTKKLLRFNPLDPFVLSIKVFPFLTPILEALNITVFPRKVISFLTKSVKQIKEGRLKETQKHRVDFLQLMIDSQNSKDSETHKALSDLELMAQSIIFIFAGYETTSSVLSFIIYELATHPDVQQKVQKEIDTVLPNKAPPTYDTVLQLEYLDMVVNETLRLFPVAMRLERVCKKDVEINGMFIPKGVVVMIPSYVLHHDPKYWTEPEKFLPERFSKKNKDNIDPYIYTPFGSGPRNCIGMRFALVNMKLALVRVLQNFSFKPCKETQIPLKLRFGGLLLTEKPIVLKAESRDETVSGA

O=C(OC[C@H]1O[C@@H](OC(=O)c2cc(O)c(O)c(OC(=O)c3cc(O)c(O)c(O)c3)c2)[C@H](OC(=O)c2cc(O)c(O)c(OC(=O)c3cc(O)c(O)c(O)c3)c2)[C@@H](OC(=O)c2cc(O)c(O)c(OC(=O)c3cc(O)c(O)c(O)c3)c2)[C@@H]1OC(=O)c1cc(O)c(O)c(OC(=O)c2cc(O)c(O)c(O)c2)c1)c1cc(O)c(O)c(OC(=O)c2cc(O)c(O)c(O)c2)c1
inactive: Caspase-3 (Homo sapiens) | [1] | [2] | [8] | [9] | [10]
active: [3] 9.48 µM | [4] 10.2 µM | [5] 15.2 µM | CYP2C8 (gene 1558) 15.2 µM | CYP2C9 (gene 1559) 10.4 µM | CYP2E1 (gene 1571) 5.26 µM | CYP4A11 (gene 1579) 10.4 µM | [6] 11.3 µM | [7] 4.58 µM | [11] 8.99 µM | CYP3A5 (gene 1577) 4.94 µM | [12] 7.91 µM | [13] 9.29 µM

CC(=O)c1ccc2c(c1)[C@H](NC(=O)c1ccc(F)cc1)[C@@H](O)C(C)(C)O2
active: [4] 68.4 µM | [5] 16.3 µM | [6] 18 µM | [11] 34.2 µM
inactive: all other assays above

CCOC(=O)CC(CC(=O)OCC)(OC(C)=O)C(=O)OCC
active: [2] 20.5 µM
not listed: [14]
inactive: all other assays above

CCc1cc(SCc2sc(-c3ccc(C(F)(F)F)cc3)nc2CN2CCN(c3ccc(OC)cc3)CC2)ccc1OCC(=O)O
inactive: Caspase-3 (Homo sapiens) | [1] | [2] | CYP2C8 (gene 1558) | [8]
active: [3] 15.8 µM | [4] 7.48 µM | [5] 7.52 µM | CYP2C9 (gene 1559) 76.6 µM | CYP2E1 (gene 1571) 75.4 µM | CYP4A11 (gene 1579) 74.7 µM | [6] 7.66 µM | [7] 3.85 µM | [9] 51.9 µM | [10] 94.3 µM | [11] 8.73 µM | CYP3A5 (gene 1577) 10.9 µM | [12] 76.8 µM | [13] 7.1 µM

CNCc1ccc(NC(=O)c2c[nH]c3c2C(=O)CCC3)cc1
active: [2] 73.2 µM
not listed: [14]
inactive: all other assays above

C[C@](N)(Cc1ccc(O)c(O)c1)C(=O)O
inactive: all assays above
